Screening results from PubChem.
DT40 TDP1 no CPT – qHTS for Inhibitors of human tyrosyl-DNA phosphodiesterase 1 (TDP1): qHTS in cells in absence of CPT; DT40 Tdp1-/- hTDP1 cells, no CPT, ATP luminescence, 48 h; actives 15% (n = 420,000); AID 686978, 2013; Potency, µM (top dose mostly 46.2 µM), inactives show top-dose activity change, negative = growth inhibition, actives largely listed as inhibitors; further: nearly all actives have a fitted effect of over 55% in size
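Luminescent ATP content (CellTiter-Glo) served as the growth readout. Knockout chicken DT40 cells expressing human TDP1 were exposed to compounds without camptothecin for a minimum 48 hr at 37 °C.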
DT40 TDP1 CPT – DT40-hTDP1 cell growth loss with CPT; chicken DT40 Tdp1-/-;hTDP1 cells + 20 nM CPT, ATP luminescence, 48 h; actives 12% (n = 420,000); Potency, µM (titrated, usually from 46.2 µM), for inactives: top-dose activity change, negative = growth inhibition, most hits filed as inhibitors; further: nearly all actives have a fitted effect of over 55% in size
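Chicken DT40 Tdp1-/- cells complemented with human TDP1, 400 cells/well, exposed to compounds plus 20 nM camptothecin for at least 48 h at 37 C; viability read as ATP content by CellTiter-Glo luminescence.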
VP16 counter – inhibits Gal4-VP16 luciferase reporter, ROR gamma counter-screen | Potency, µM (titrated, usually from 53.6 µM), for inactives: top-dose activity, negative = inhibition, most hits filed as inhibitors | Drosophila S2 Gal4-VP16 UAS-luciferase, luminescence, 20 h | actives 3.5% (n = 310,000);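 further: Gal4-VP16 expression switched on by copper sulfate through the metallothionein promoter; nearly all actives have a fitted effect of over 50% in size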
ELG1 repair inh – ELG1-dependent DNA repair inhibition | Potency, µM (highest dose often 46.1 µM), without a hit: top-dose activity change, negative = inhibition, hits mostly inhibitors | actives 2.3% (n = 330,000) | HEK293T ELG1-luciferase reporter, luminescence, 16 h; DNA damage induced by 5-fluorouridine | AID 504467; further: nearly all actives have a fitted effect of over 55% in size
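Step one: seed 2,000 cells per well. Step two: pin-transfer compound or DMSO alongside 5-fluorouridine. Step three: incubate 16 hr, 37 °C, 5% CO2. Step four: add ONE-Glo, wait 30 min, read luminescence.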
RORg inh – inhibitors of mouse ROR gamma transcriptional activity; Drosophila S2 Gal4-RORgamma UAS-luciferase reporter, 20 h; Potency, µM (doses to about 53.6 µM), for the others: top-dose activity change, negative = inhibition, actives largely listed as inhibitors; actives 5.4% (n = 310,000); AID 2551; further: nearly all actives have a fitted effect of over 60% in size
Target sequence (P51450 whole entry, looked up, the tested form may be a part): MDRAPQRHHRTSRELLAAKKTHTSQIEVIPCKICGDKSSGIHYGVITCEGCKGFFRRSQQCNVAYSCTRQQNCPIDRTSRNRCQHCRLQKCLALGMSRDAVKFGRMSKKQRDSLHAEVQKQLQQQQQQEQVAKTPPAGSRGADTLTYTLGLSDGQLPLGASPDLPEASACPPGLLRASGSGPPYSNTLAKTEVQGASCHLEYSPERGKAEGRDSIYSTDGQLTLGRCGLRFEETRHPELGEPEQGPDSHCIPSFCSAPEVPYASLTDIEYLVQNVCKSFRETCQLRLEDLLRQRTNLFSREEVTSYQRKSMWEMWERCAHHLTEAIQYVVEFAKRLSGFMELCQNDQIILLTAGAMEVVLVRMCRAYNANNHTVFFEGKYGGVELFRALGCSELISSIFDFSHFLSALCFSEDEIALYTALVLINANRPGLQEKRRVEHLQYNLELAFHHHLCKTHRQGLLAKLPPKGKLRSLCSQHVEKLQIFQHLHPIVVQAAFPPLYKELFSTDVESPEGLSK
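ROR gamma transcriptional activity was tracked as Gal4-UAS luciferase output in stably transfected Drosophila Schneider cells, with compound added 1 hr before 700 uM copper sulfate induction and a 20 hr ambient-temperature incubation.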
ALOX12 inh – ALOX12 (human) lipoxygenase inhibition | purified 12hLO, xylenol orange hydroperoxide absorbance | Potency, µM (highest dose often 108 µM), for inactives: top-dose activity change, negative = inhibition, most hits filed as inhibitors | actives 1.1% (n = 580,000) | AID 1671190
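Hydroperoxide product was detected by ferrous iron/xylenol orange as the 573 to 405 nm absorbance ratio. Arachidonic acid at 40 uM (final) was turned over for 30 min at room temperature by 150 nM human 12hLO, pH 7.0 Hepes buffer, after 15 min compound preincubation.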
Numbers without * were called inactive; ? = inconclusive; . = no result shown; [ ] = remark or other dose. Most compounds without a hit are left out; they make up all but 15% or so of the library. The call rests on the fitted dose curve; in most records, active means well fitted curve in the direction sought with a large enough effect; inconclusive means small, poorly fitted or top-dose-only effect, or another doubt; inactive means no such curve, though single readings can be large; an effect the other way counts as inactive or inconclusive. On the % scale 0 is the no-effect control and ±100 the full control effect; potency means the concentration at half of the fitted maximal effect.

SMILES	DT40 TDP1 no CPT	DT40 TDP1 CPT	VP16 counter	ELG1 repair inh	RORg inh	ALOX12 inh
CCOCCCNC(=O)c1cc2cc(Cl)ccc2nc1C	.	.	.	.	.	23%
CN(c1ccccc1)S(=O)(=O)c1cccc(C(=O)NCC(c2cccs2)N2CCOCC2)c1 (configuration not stated)	16µM*	?	.	.	.	2%
CCN(c1ccccc1)S(=O)(=O)c1ccc(C(=O)N(C)Cc2cccs2)cc1	23µM*	?	.	?	.	307%
Cc1[nH]c2ccccc2c1/C=N/NC(=O)CNC(=O)Cc1ccccc1	7%	-11%	5%	17%	-26%	-20%
COc1ccc(-c2nc(CSCC(=O)N3CCN(c4ccccc4)CC3)c(C)o2)cc1	10µM*	10µM*	.	.	.	1%
CCc1nnc(C(=O)Nc2ccc(C(=O)N3CCOCC3)cc2)s1	.	.	.	.	.	-1%
O=C(Nc1nccs1)c1ccc(N2CCOCC2)c([N+](=O)[O-])c1	21µM*	?	?	?	?	0%
COc1cc(OC)cc(C(=O)NCc2n[nH]c(=O)c3ccccc23)c1	.	.	.	.	.	24%
CN1CCC(=NNC(=O)CSCc2ccccc2)CC1	-9%	-12%	-4%	-6%	17%	22%
O=C1CC2CCN(C(=O)c3ccc(F)cc3)CC2CCN1 (configuration not stated)	.	.	.	.	.	-8%[12.5 µM]
Cc1ccccc1N=Cc1c(O)n(-c2nccs2)c(=O)c2ccccc12	?	?	2%	21µM*	35%	-6%
Cc1cccc(C(=O)N2CCC(C(NC(=O)c3ccccc3Cl)C(=O)NCC(C)C)CC2)c1 (configuration not stated)	.	.	.	.	.	10%
C#CCNC(=O)NCc1ccc(C(=O)NC)cc1	.	.	.	.	.	8%
C=Cc1ccc(Cn2c(=O)n(CCCOC)c(=O)c3sccc32)cc1	?	?	5%	21µM*	7%	0%
CS(=O)(=O)c1nc([N+](=O)[O-])nn1CCCc1ccccc1	13µM*	6.5µM*	.	.	.	.
COc1ccccc1NC1=C(NC(C)=O)C(=O)c2ccccc2C1=O	?	18µM*	?	-14%	?	-18%
COc1cc(NC(=O)c2cccc3c2C(=O)N(C2CCCCC2)C3)cc(OC)c1OC	7.3µM*	23µM*	4%	4.6µM*	10%	42%
Cc1ccc(S(=O)(=O)N/N=C/c2cc(Br)c(C)o2)cc1	?	16µM*	-11%	-15%	-4%	?
CCOc1ccc(CN2CCCC(CO)(Cc3ccc(F)cc3)C2)cc1 (configuration not stated)	?	-26%	-9%	-5%	-17%	0%
COc1ccc(C2=CC(=O)N(CCC(N)=O)C2)cc1	.	.	.	.	.	-1%
Nc1ccc(C(=O)NN2C(=O)[C@H](Cl)C2c2ccc(Cl)cc2)cc1 (some centres not stated)	3.7µM*	3.7µM*	.	.	.	?
CSc1ccc(NC(=O)N2CCc3nc4cc(-c5ccccc5)[nH]n4c(=O)c3C2)cc1	.	.	.	.	.	-1%
COc1ccc(NC(=O)Nc2cc(C)cc(C)c2)cn1	?	-17%	6%	18%	?	419%
CN(C)C1=NC[C@H](Cc2ccccc2)N1CCc1cccc(F)c1	?	?	.	-7%	.	-7%
CC(=O)c1ccc(NC(=O)c2sc(-n3nc(C)c(Cc4ccccc4)c3C)nc2C)cc1	16µM*	23µM*	.	.	.	-19%
SMILES	DT40 TDP1 no CPT	DT40 TDP1 CPT	VP16 counter	ELG1 repair inh	RORg inh	ALOX12 inh
Cc1csc(NC(=O)CCc2ccc(S(N)(=O)=O)cc2)n1	.	.	.	.	.	-3%
Cc1nncn1C1CCN(S(=O)(=O)c2cc(F)cc(F)c2)CC1	.	.	.	.	.	41%
O=C(Nc1ccc(F)cc1)Nc1ccccc1N1CCCCC1	?	?	-1%	13µM*	2%	?
COc1ccc(-c2cc(C(=O)NC(C)(C)C)c3ccccc3n2)cc1	.	.	.	.	.	95%
CCOc1ccc(S(=O)(=O)N2CCC(C(=O)Nc3ccccc3N3CCCC3)CC2)cc1	21µM*	?	.	.	.	-10%
CCN(Cc1ccc2c(c1)OCCO2)S(=O)(=O)c1cnn(C)c1	.	.	.	.	.	2%
O=C(NCc1ccc(Cl)cc1)c1cc2c(s1)-c1ccccc1SC2	-21%	13%	.	.	.	?
C=CCSc1nc2c(C(=O)OCC)nnn2c2ccccc12	9.2µM*	?	1%	-9%	2%	0%
O=C(CN1C(=O)NC2(CCOCC2)C1=O)N1CCN(c2ccc(F)cc2)CC1	.	.	.	.	.	11%
Cc1ccc(-c2cc(C(=O)N/N=C/C=C/c3ccccc3)n[nH]2)s1	?	16µM*	7.1µM*	-28%	4µM*	-2%
COc1ccc(OC/C(O)=C(\C#N)c2nc3ccccc3[nH]2)cc1	-13%	-27%	-2%	9%	-36%	-4%
Cc1cc2cc(CNC(=O)c3ccc(Br)o3)ccc2n1C	-27%	26µM*	-9%	-8%	0%	?
C=CCOC(=O)C(NC(=O)c1ccccc1)=C(C)C	.	.	.	.	.	-18%
CCn1nc(C(C)C)cc1C(=O)N1CCCC(CO)(Cc2ccc(F)cc2F)C1 (configuration not stated)	?	23µM*	4%	?	10%	-2%
CCC(=O)N1CCCN(C)c2ccccc21	.	.	.	.	.	16%
Cc1ccc(C2NC(=O)c3sc(=S)n(-c4ccccc4)c3N2)cc1 (configuration not stated)	-30%	23µM*	0%	-10%	-35%	?
COc1ccc(C(=O)Nc2ccc3c(c2)OCCCO3)c(O)c1	.	.	.	.	.	-3%
COc1cc(/C=C/c2ccc3cccc([N+](=O)[O-])c3n2)ccc1OCC#N	3.7µM*	5.8µM*	1%	23µM*	-1%	?
COc1cc(C(=O)Nc2scc(-c3ccc(Br)cc3)c2C(=O)O)cc(OC)c1OC	-5%	-16%	1%	2%	-14%	-62%
O=C(NNC(=S)Nc1ccccc1)C1CC1	-5%	4%	0%	3%	?	22%
O=C(Nc1ccc(N2CCN(C(=O)c3ccccc3)CC2)cc1)c1cccs1	21µM*	18µM*	-15%	?	?	14%
CC[C@]12c3[nH]c4cc(-c5ccco5)ccc4c3CCN1C(=O)[C@@H](CC(=O)NCC13CC4CC(CC(C4)C1)C3)C[C@@H]2C(=O)N1CCN(C(=O)C2CC2)CC1	23µM*	?	.	?	.	-17%
